Pf growth 48h – P. falciparum growth inhibition at 48 hours (one generation). hit rate 5.9% among 310,000. Potency, µM (titrated, usually from 28.7 µM), for the others: top-dose activity change, negative = inhibition, most hits filed as inhibitors. P. falciparum luciferase growth in erythrocytes, 48 h. AID 504832; also: potency is read from the fitted curve at half-maximal effect
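Firefly luciferase activity from engineered P. falciparum reports growth; inhibitors lower the luminescent signal. Cultures contained 2% hematocrit erythrocytes at 0.1% final parasitemia.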
Pf growth 96h – P. falciparum growth inhibition at 96 hours. P. falciparum luciferase reporter growth, 96 h. Potency, µM (highest dose often 28.7 µM), for inactives: at the highest dose activity change, negative = inhibition, hits mostly inhibitors. hit rate 6.9% among 320,000. AID 504834; also: potency is read from the fitted curve at half-maximal effect
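Delayed-death screen, second-generation endpoint: infected erythrocytes, 2% hematocrit, 0.05% parasitemia final; 96 hours at 37 C, 5% CO2; luciferase detection reagent; luminescence decrease equals reduced growth.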
Lassa entry inh – Lassa virus entry inhibition | Lassa virus pseudotype entry inhibition, cell reporter | Potency, µM (doses to about 37.9 µM), for inactives: at the highest dose activity change, negative = inhibition, hits mostly inhibitors | hit rate 1.2% among 300,000 | AID 540256; calls by dose curve; tested in HEK293 cells; also: potency is read from the fitted curve at half-maximal effect; nearly all actives have a fitted effect of over 50% in size
HCMV antiviral – human cytomegalovirus inhibition | HFF cells, HCMV-luciferase reporter, 72 h; hits give low values | hit rate 4.5% among 410,000 | activity change, negative = inhibition, % at 57.5 µM; in the data active = activity change below about -60%; inconclusive = no clear call, values can overlap the other calls; inactive = above about -39%
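Compounds were evaluated in HFFs infected with an HCMV luciferase reporter virus (MOI 1 PFU/cell). Luciferase in lysates collected 72 h post infection served as the replication measure.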
Marburg entry inh – inhibitors of Marburg virus binding or cell entry; AID 540276; hit rate 1.8% among 300,000; Potency, µM (titrated, usually from 37.8 µM), for the others: at the top dose activity change, negative = inhibition, usual class: inhibitors; Marburg virus pseudotyped entry inhibition, cell reporter; calls by dose curve; tested in HEK293 cells; also: potency is read from the fitted curve at half-maximal effect
HCV inh – blocks hepatitis C virus; hit rate 3.4% among 340,000; Potency, µM (highest dose often 41.8 µM), without a hit: top-dose activity change, negative = inhibition, actives largely listed as inhibitors; Huh7.5.1 HCVcc-Cre infection, luciferase reporter, 44 h; also: potency is read from the fitted curve at half-maximal effect
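Antiviral activity was scored by luciferase reporter output from cells infected with HCVcc-Cre (~0.5 moi) in presence of compound, 44 h infection period, cells seeded 1,000/well 4 h prior.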
An asterisk follows results filed as active; u = inconclusive; x = not tested or not shown; [ ] = dose if it differs, or a comment. Rows were chosen to be rich in hits. Some 14% of all compounds tested hit in one or more screens of this group. Unless noted, calls follow the shape of the dose curve; as a rule, active = well fitted inhibition curve with a large enough effect; inconclusive = small, poorly fitted or top-dose-only effect, or another doubt; inactive = no such curve, though single readings can be large or run the other way. % is scaled to controls: 0 for no effect and ±100 for the full control effect.

SMILES | Pf growth 48h | Pf growth 96h | Lassa entry inh | HCMV antiviral | Marburg entry inh | HCV inh
CC(C)(C)OC(=O)NCCCC[C@@H](C(=O)NCCCCCCCCCCC(=O)N1CCN(C(=O)OC(C)(C)C)CC1)n1cc(CCCC(=O)O)nn1 | 7.38µM* | 5.86µM* | x | -13.8 | x | 17.1%
CC(C)Oc1cc(F)ccc1-c1cc(C(=O)NCCc2ccncc2)[nH]n1 | x | x | x | -19.9 | x | x
CC(C)(C)c1ccc(C(=O)NC(Cc2c[nH]c3ccccc23)C(=O)OCC(=O)c2ccc(Br)cc2)cc1 (stereo not drawn) | x | x | u | 0.0 | x | x
N=c1c2c3c(sc2ncn1Nc1ccccc1)CCC3 | 1.65µM* | 2.94µM* | x | -4.9 | x | u
Cc1ccc(Cn2ccsc2=NC(=O)COC(=O)C(C)C)cc1 | 19.0% | -13.8% | 2.0%[46.1 µM] | u | -0.3%[46.1 µM] | 10.8%
C/C(=N/N=C1/NC(=O)CC(C(=O)O)S1)c1ccccc1 (stereo not drawn) | 43.9% | 34.3% | -1.2% | -15.9 | u | -9.5%
COc1ccc(N2CCN(C(=O)c3cccnc3SCc3cccc(Br)c3)CC2)cc1 | u | -1.9% | 12.6µM* | 9.3 | u | u
CCCCCn1c(=O)[nH]c2cc(C(=O)Nc3ccc(F)c(F)c3)ccc2c1=O | x | x | 5.0%[46.1 µM] | -31.0 | 16.3%[46.1 µM] | x
CCOC(=O)NCc1ccccc1 | 16.9% | 43.8% | x | x | x | 2.82µM*
Cc1ccc(S(=O)(=O)CCC(=O)Nc2ccc(Br)cc2)cc1 | -3.8% | -6.5% | -9.1%[46.1 µM] | -24.7 | 5.2%[46.1 µM] | -17.2%
O=C(N/N=C/c1ccc2c(c1)OCO2)c1cccc2ccccc12 | 4.7% | 50.3% | -16.7%[46.1 µM] | -13.9 | 3.16µM* | -11.9%
O=C(N/N=C/c1cc(Br)c(Br)o1)c1ccc2c(c1)OCCO2 | 34.4% | 10.7% | -15.3% | -8.1 | u | u
COC(=O)CC1=C(C(=O)OC)C(c2cccc(OCC(N)=O)c2)C(C#N)=C(N)O1 (stereo not drawn) | -1.6% | -3.0%[5.75 µM] | 1.5% | -101.2* | -29.8% | -9.8%
Cc1ccc(C)c(CN2C(=O)c3ccccc3S(=O)(=O)c3ccc(C(=O)N4CCc5ccccc54)cc32)c1 | x | x | -20.0%[46.1 µM] | -24.2 | u | x
Cc1ccc(NC2CCCN(C(=O)c3ccccn3)C2)cc1C (stereo not drawn) | 2.1% | 13.1µM* | x | 0.0 | x | -2.2%
CCc1cccc(CC)c1NC(=S)N1CCn2cccc2C1c1ccncc1 (stereo not drawn) | -10.0% | 6.5% | 18.2% | 1.1 | -7.7%[46.1 µM] | 3.4%
CC1CCCN(C(=O)C(C)Sc2nc(-c3ccccc3)cc(C(F)(F)F)n2)C1 (stereo not drawn) | 2.62µM* | x | -16.5% | 21.3 | u | u
Cc1cc(NC(=O)Cn2c(=O)n(Cc3ccccc3)c(=O)c3ccccc32)no1 | 9.28µM* | 0.0% | u | -26.3 | -4.5% | 13.5%
COc1cc2c(cc1OC)CSC1C(=O)N(C)C(SC2)C(=O)N1C | x | x | x | x | -4.3%[14.2 µM] | x
CC(=O)c1c(C)n(-c2ccc(Cl)cc2)c2ccc(OC(=O)COc3ccccc3)cc12 | x | x | 11.0%[46.1 µM] | -16.8 | x | x
Cc1ccc(C(=O)COC(=O)c2ccncc2)cc1[N+](=O)[O-] | 24.5% | 9.28µM* | 11.8% | 24.9 | 9.4% | 5.4%
Cc1ccc(C(=O)CSc2cc(C)nc(SCC(=O)c3ccccc3)n2)cc1 | -16.5% | x | u | -15.4 | u | u
CCOc1cc(CNC(=O)c2cc(-c3ccccc3)n[nH]2)cc(OCC)c1OCC | x | x | 2.1%[46.1 µM] | -10.2 | x | x
COc1ccccc1NC(=O)NCCCl | -11.3% | 58.4% | 24.7% | 50.3 | -2.9% | -0.9%
COc1ccc(C(=O)Nc2ccccc2N2CCCCC2)cc1[N+](=O)[O-] | u | 11.7µM* | x | -62.7* | x | u
SMILES | Pf growth 48h | Pf growth 96h | Lassa entry inh | HCMV antiviral | Marburg entry inh | HCV inh
CCCCn1c(C)c(C(=O)OCC)c2c(CN3CCCC3)c(O)ccc21 | x | 4.65µM* | x | -23.5 | x | u
CCOc1ccc(-c2noc(CSc3nnc(Cc4ccccc4)n3-c3cccc(C)c3)n2)cc1 | x | x | u | -25.0 | u | x
CCOC(=O)[C@@H]1[C@H]2COc3ccccc3[C@H]2N2C(=O)N(c3cccc(Cl)c3)C(=O)[C@@]12C | 0.0% | u | x | x | x | -2.2%
Cc1ccc(C2NC(=O)c3c(sc4c3CCN(C)C4)N2)s1 (stereo not drawn) | -25.5% | u | u | -1.8 | 1.0% | 17.6%
CCCCOC(=O)Nc1nc(C)c(C(=O)OCC)s1 | x | 1.47µM* | -12.5% | u | 1.0% | -1.7%
COc1cccc(Sc2nc(-c3ccccc3)ncc2S(C)(=O)=O)c1 | x | 9.28µM* | x | 30.6 | x | -25.7%
COc1ccc(C(=O)Oc2cc(-c3ccc4c(c3)OCO4)cc(=O)c3c(C)oc(C)c23)cc1 | x | x | 9.5%[46.1 µM] | 0.8 | 8.4%[46.1 µM] | x
COc1ccc(-n2c(C)c(C(C)=O)c3cc(OC(=O)c4ccc(C)cc4)ccc32)cc1 | x | x | -24.3%[46.1 µM] | -74.9* | x | x
N#CCC(=O)Nc1ccc(C(=O)OCC(=O)N=c2sccn2Cc2ccccc2Cl)cc1 | 11.7µM* | u | 0.9%[46.1 µM] | -31.5 | -4.7% | u
CC(C)COC(=O)c1ccc(N)cc1 | 27.8% | 21.8% | x | x | x | x
COC(=O)c1c[nH]n2c(=O)c(Cl)c(C)nc12 | 13.7% | -29.5% | u | 127.1 | 9.3% | 14.5%
CCSc1nccc(-c2nn(-c3ccc(C)cc3)ccc2=O)n1 | u | x | u | -4.9 | u | u
CC1CCCN(c2ncnc3c2cnn3-c2ccc(Cl)cc2)C1 (stereo not drawn) | -4.7% | 0.0% | x | -98.2* | x | -1.7%
O=C(O)C1CCC(C(=O)O)SS1 (stereo not drawn) | x | x | 28.6%[46.1 µM] | -12.0 | -1.0%[46.1 µM] | 11.0%
COc1ccc(C(=O)C2CCCN(Cc3ccon3)C2)c(OC)c1 (stereo not drawn) | 14.1% | u | 0.1%[46.1 µM] | -1.2 | -16.0%[46.1 µM] | -5.9%
Cc1ccc(-c2nc3cccnc3o2)cc1NC(=O)COc1ccc(C(C)(C)C)cc1 | x | u | 10µM* | -29.0 | u | u
O=C(Nc1ncc(Cc2ccccc2)s1)c1cccs1 | 36.7% | u | u | 69.0 | u | u
COC(=O)C1=C(c2ccc(-c3ccccc3)c(F)c2)C[C@@H]2CC[C@H]1N2C(=O)NCc1ccco1 | u | u | x | 90.4 | x | u
CCOC(=O)c1c(C)n(C)c2ccc(OCC(O)Cn3c(C)nc4ccccc43)cc12 (stereo not drawn) | 10.4µM* | x | u | -60.1* | u | 10µM*
Cc1ccc2c(c1)N(CC(=O)c1cccc(Cl)c1)C(=O)C(C)O2 (stereo not drawn) | u | 4.15µM* | -8.8% | 34.0 | 9.7% | u
CCc1cc(Cn2nc(-c3ccccc3)cc2C(=O)NCc2ccccc2OC)on1 | 10.4µM* | u | x | 69.6 | x | u
